# Measured values published in publication PMC7862700, “An all-to-all approach to the identification of sequence-specific readers for epigenetic DNA modifications on cytosine”.
# Legend:
# Assay in all cases: DAPPL (digital affinity profiling via proximity ligation, sequencing); 10 mM Tris-HCl pH 7.5, 50 mM NaCl, 1 mM DTT, 4% glycerol, room temperature, 30 min; GST-TFs on glutathione beads, 16-mer random dsDNA library, 0.1% formaldehyde crosslink after washing; high values mean tight binding
# Settings in all cases: protein: recombinant; tags: N-terminal GST; dsDNA, one strand shown
# FLI1 = biological target: T1, FLI1 (Homo sapiens, UniProt Q01543 1-452)
# T1 sequence: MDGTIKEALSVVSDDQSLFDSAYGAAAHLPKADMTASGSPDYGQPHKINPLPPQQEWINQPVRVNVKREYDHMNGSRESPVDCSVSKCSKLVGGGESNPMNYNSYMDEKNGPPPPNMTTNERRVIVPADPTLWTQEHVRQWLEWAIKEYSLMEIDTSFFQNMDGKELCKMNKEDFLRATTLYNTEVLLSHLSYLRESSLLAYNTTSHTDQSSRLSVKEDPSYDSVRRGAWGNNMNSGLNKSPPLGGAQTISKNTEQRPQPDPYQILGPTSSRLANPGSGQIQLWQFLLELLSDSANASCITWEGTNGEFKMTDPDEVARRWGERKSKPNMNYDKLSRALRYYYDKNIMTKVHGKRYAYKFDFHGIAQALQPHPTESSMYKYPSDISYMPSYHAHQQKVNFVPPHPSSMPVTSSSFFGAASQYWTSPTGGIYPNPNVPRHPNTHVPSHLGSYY
# Summary of the method: (§1)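 Pools were built from human transcription factors expressed in yeast as GST fusions, captured on glutathione beads and DNA-barcoded, along with a tag-only sample. Incubation with 200 nmole of a 16-mer random double-stranded DNA library lasted 30 min at room temperature in Tris/NaCl/DTT/glycerol buffer, and was followed by washing, 0.1% formaldehyde crosslinking, proximity ligation, PCR amplification and Illumina NextSeq500 sequencing. Binding signal is the quotient of each hexamer's read frequency for a factor and its frequency for the tag-only sample.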
# ELK1 = biological target: T2, ELK1 (Homo sapiens, UniProt P19419 1-428)
# T2 sequence: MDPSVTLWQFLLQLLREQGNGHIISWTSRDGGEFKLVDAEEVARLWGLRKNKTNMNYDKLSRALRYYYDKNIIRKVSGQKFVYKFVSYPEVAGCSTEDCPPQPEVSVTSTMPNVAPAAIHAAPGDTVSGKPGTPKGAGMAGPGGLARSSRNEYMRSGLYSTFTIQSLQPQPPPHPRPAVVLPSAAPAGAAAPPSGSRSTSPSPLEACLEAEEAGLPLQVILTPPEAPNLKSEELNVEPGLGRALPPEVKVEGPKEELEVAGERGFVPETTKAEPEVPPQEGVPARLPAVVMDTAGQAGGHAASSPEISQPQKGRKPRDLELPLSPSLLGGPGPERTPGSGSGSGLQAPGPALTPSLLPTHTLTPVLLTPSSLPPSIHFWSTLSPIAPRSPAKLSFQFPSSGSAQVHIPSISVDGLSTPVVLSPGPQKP
# Summary of the method: as §1
# GABPA = biological target: T3, GABPA (Homo sapiens, UniProt Q06546 1-454)
# T3 sequence: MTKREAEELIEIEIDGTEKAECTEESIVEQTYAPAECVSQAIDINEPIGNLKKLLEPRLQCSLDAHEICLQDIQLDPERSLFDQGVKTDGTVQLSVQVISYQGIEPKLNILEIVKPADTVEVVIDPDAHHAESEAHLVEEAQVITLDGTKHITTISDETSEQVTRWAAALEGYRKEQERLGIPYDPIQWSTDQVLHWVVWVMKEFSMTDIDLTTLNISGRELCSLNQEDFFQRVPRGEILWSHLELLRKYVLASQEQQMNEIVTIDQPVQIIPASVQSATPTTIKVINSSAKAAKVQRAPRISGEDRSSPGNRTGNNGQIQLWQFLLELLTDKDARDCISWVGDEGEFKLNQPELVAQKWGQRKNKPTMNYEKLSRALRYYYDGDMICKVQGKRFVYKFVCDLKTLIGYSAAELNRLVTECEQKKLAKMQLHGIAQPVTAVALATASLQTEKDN
# Summary of the method: as §1
# ERG = biological target: T4, ERG (Homo sapiens, UniProt P11308 1-479)
# T4 sequence: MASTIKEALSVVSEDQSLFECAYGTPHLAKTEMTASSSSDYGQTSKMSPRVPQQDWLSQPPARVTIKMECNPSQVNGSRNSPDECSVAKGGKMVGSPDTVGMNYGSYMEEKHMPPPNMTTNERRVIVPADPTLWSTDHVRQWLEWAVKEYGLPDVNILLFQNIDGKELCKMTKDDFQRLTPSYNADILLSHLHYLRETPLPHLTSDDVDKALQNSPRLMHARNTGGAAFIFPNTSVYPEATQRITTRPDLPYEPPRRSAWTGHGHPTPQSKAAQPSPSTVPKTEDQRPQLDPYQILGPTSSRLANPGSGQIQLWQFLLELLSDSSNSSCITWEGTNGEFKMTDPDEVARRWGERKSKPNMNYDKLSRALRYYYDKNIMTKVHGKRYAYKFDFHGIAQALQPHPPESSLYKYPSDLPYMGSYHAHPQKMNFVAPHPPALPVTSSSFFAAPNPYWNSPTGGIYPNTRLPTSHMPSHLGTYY
# Summary of the method: as §1
# ELF1 = ELF1 (Homo sapiens, UniProt P32519 1-619)
# ELF1, sequence (P32519 whole entry): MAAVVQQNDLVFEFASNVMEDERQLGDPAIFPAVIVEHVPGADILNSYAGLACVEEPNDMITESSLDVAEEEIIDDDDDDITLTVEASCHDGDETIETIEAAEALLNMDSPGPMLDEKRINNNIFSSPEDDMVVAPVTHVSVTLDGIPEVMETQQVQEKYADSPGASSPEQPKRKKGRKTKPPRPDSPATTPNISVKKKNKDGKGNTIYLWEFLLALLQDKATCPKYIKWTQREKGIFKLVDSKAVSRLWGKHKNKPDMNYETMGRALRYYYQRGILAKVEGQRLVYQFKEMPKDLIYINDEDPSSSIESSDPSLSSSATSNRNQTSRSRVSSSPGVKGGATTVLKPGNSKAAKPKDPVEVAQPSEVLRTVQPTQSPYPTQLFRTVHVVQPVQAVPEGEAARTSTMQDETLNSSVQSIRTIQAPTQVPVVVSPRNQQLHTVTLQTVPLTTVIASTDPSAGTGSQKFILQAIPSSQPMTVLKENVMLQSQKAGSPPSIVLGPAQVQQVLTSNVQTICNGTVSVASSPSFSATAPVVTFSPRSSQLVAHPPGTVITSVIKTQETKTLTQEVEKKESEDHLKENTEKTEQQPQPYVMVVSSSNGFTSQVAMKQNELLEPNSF
# Summary of the method: as §1
# EHF = biological target: T5, EHF (Homo sapiens, UniProt Q9NZC4 1-300)
# T5 sequence: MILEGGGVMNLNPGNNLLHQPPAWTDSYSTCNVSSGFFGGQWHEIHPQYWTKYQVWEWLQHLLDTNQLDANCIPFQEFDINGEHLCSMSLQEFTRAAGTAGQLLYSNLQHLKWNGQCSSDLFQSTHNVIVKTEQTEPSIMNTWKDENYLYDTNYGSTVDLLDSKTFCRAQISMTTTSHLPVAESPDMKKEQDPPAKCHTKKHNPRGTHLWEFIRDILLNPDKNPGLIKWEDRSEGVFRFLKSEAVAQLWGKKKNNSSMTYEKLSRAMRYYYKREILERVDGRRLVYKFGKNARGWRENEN
# Summary of the method: as §1
# SPI1 = SPI1 (Homo sapiens, UniProt P17947 1-270)
# Summary of the method: as §1
# SPIB = SPIB (Homo sapiens, UniProt Q01892 1-262)
# SPIB, sequence (Q01892 whole entry): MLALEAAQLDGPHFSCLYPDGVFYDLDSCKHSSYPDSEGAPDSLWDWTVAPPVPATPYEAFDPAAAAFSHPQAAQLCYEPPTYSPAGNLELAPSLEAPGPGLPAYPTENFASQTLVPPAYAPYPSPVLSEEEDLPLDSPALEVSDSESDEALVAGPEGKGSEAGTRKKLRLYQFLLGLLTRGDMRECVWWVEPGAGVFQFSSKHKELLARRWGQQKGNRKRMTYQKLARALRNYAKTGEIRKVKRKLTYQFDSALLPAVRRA
# Summary of the method: as §1
# ELK3 = biological target: T6, ELK3 (Homo sapiens, UniProt P41970 1-407)
# T6 sequence: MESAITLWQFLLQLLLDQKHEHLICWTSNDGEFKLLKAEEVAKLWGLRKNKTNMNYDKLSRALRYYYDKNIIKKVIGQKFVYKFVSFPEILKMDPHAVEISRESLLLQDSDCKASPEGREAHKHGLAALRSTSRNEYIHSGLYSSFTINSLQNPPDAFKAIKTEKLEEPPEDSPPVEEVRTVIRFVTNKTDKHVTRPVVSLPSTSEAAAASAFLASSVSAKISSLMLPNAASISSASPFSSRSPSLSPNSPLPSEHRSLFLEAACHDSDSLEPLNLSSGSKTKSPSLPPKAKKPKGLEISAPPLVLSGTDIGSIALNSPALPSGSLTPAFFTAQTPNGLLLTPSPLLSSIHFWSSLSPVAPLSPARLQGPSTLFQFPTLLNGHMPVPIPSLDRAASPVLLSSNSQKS
# Summary of the method: as §1
# FEV = biological target: T7, FEV (Homo sapiens, UniProt Q99581 1-238)
# T7 sequence: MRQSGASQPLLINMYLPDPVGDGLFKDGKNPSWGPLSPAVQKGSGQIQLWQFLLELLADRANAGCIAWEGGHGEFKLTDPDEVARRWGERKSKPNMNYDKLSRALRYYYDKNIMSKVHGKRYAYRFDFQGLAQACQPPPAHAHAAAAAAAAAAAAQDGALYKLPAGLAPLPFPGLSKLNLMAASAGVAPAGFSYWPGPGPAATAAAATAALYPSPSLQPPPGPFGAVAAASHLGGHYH
# Summary of the method: as §1
# ETV5 = ETV5 (Homo sapiens, UniProt P41161 1-510)
# ETV5, sequence (P41161 whole entry): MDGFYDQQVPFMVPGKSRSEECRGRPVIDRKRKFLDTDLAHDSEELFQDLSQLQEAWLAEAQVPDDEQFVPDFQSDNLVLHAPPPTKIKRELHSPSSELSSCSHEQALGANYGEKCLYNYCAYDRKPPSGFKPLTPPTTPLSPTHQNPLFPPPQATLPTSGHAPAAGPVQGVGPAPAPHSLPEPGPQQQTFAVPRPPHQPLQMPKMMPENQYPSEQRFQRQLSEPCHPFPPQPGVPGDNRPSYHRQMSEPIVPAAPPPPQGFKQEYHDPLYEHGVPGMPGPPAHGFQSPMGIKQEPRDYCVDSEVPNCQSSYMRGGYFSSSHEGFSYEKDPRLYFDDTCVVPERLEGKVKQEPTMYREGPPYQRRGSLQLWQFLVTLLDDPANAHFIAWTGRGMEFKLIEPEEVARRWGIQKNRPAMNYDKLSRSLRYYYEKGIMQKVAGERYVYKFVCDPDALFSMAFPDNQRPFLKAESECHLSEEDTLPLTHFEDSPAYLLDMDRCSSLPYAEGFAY
# Summary of the method: as §1
# SPIC = biological target: T8, SPIC (Homo sapiens, UniProt Q8N5J4 1-248)
# T8 sequence: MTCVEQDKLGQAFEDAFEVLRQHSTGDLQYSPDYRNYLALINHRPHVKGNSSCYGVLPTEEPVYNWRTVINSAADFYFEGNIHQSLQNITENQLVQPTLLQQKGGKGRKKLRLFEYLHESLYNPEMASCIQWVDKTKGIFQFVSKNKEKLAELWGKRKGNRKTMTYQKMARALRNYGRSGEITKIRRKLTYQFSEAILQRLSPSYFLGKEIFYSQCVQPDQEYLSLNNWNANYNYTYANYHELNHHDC
# Summary of the method: as §1
# ELF4 = ELF4 (Homo sapiens, UniProt Q99607 1-663)
# ELF4, sequence (Q99607 whole entry): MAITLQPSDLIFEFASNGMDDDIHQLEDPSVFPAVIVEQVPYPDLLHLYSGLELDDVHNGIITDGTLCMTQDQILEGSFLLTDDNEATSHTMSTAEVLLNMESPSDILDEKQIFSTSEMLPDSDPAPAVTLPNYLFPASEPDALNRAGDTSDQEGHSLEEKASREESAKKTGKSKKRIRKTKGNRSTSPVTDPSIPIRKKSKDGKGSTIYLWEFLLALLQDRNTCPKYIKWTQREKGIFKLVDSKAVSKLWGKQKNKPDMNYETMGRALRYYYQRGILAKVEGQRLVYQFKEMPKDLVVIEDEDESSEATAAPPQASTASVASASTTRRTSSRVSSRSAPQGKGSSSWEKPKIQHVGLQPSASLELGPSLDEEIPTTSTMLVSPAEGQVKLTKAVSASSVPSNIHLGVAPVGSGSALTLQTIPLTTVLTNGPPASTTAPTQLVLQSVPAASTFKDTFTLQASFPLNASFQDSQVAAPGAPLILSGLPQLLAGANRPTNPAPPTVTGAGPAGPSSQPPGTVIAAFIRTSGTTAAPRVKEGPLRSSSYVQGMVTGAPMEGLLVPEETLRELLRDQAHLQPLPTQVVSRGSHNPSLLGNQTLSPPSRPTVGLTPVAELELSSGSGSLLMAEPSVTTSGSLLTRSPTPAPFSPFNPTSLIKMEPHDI
# Summary of the method: as §1
# ELK4 = biological target: T9, ELK4 (Homo sapiens, UniProt P28324-2 1-405)
# T9 sequence: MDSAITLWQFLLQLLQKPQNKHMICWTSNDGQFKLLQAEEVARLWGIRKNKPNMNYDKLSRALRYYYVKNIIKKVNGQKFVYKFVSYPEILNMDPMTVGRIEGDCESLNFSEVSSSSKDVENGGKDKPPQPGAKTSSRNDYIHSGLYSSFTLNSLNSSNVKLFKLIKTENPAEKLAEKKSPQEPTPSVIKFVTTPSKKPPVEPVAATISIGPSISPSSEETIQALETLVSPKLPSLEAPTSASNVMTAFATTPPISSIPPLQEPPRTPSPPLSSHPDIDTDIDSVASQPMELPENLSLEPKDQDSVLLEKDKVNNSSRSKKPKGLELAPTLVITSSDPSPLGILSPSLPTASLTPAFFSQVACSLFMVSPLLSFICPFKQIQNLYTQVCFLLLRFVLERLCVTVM
# Summary of the method: as §1
# ETV2 = biological target: T10, ETV2 (Homo sapiens, UniProt O00321 1-342)
# T10 sequence: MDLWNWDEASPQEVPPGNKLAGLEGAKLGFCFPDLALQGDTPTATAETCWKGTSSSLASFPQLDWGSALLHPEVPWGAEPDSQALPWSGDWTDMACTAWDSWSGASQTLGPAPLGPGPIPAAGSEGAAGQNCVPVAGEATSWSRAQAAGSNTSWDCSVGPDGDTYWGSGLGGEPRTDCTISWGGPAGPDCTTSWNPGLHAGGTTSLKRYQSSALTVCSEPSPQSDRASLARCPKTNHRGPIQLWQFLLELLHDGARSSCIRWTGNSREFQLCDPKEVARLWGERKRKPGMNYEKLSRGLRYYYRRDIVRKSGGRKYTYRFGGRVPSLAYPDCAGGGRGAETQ
# Summary of the method: as §1
# ELF3 = biological target: T11, ELF3 (Homo sapiens, UniProt P78545 1-371)
# T11 sequence: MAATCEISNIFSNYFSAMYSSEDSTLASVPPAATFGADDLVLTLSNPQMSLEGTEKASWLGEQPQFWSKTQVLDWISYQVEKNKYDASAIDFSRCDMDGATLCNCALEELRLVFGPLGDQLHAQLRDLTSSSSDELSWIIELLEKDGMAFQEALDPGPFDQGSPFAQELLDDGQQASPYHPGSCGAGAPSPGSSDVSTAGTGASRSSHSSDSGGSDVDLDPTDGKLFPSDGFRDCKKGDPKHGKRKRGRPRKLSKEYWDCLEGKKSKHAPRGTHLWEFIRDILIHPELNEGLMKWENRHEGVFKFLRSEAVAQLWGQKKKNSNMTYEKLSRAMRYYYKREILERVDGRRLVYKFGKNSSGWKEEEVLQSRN
# Summary of the method: as §1
# ETV1 = ETV1 (Homo sapiens, UniProt P50549 1-477)
# ETV1, sequence (P50549 whole entry): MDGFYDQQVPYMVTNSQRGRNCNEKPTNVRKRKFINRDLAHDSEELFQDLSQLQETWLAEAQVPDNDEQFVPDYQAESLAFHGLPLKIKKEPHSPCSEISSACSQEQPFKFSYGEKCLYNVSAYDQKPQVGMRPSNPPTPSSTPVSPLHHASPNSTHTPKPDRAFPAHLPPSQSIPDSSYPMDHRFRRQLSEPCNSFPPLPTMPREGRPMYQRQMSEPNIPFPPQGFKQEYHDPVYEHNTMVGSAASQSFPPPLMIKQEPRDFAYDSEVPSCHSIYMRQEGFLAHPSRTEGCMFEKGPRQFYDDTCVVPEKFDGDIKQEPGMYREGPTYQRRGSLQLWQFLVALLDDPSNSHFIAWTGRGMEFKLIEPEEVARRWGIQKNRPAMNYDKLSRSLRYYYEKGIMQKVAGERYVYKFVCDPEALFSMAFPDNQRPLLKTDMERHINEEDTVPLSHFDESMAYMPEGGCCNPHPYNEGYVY
# Summary of the method: as §1
Sequence,binding signal (FLI1),binding signal (ELK1),binding signal (GABPA),binding signal (ERG),binding signal (ELF1),binding signal (EHF),binding signal (SPI1),binding signal (SPIB),binding signal (ELK3),binding signal (FEV),binding signal (ETV5),binding signal (SPIC),binding signal (ELF4),binding signal (ELK4),binding signal (ETV2),binding signal (ELF3),binding signal (ETV1)
GCCGAC,"1.19 fold enrichment (6-mer frequency, TF over GST control)","1.23 fold enrichment (6-mer frequency, TF over GST control)","1.21 fold enrichment (6-mer frequency, TF over GST control)","1.17 fold enrichment (6-mer frequency, TF over GST control)","1.1 fold enrichment (6-mer frequency, TF over GST control)","1.05 fold enrichment (6-mer frequency, TF over GST control)","1.05 fold enrichment (6-mer frequency, TF over GST control)","1.18 fold enrichment (6-mer frequency, TF over GST control)","1.15 fold enrichment (6-mer frequency, TF over GST control)","1.14 fold enrichment (6-mer frequency, TF over GST control)","1.02 fold enrichment (6-mer frequency, TF over GST control)","1.34 fold enrichment (6-mer frequency, TF over GST control)","1.08 fold enrichment (6-mer frequency, TF over GST control)","1.15 fold enrichment (6-mer frequency, TF over GST control)","1.15 fold enrichment (6-mer frequency, TF over GST control)","1 fold enrichment (6-mer frequency, TF over GST control)","1.04 fold enrichment (6-mer frequency, TF over GST control)"
TGTGCC,"1.17 fold enrichment (6-mer frequency, TF over GST control)","1.2 fold enrichment (6-mer frequency, TF over GST control)","1.07 fold enrichment (6-mer frequency, TF over GST control)","1.17 fold enrichment (6-mer frequency, TF over GST control)","1.21 fold enrichment (6-mer frequency, TF over GST control)","1.02 fold enrichment (6-mer frequency, TF over GST control)","1.06 fold enrichment (6-mer frequency, TF over GST control)","1.04 fold enrichment (6-mer frequency, TF over GST control)","1.3 fold enrichment (6-mer frequency, TF over GST control)","1.2 fold enrichment (6-mer frequency, TF over GST control)","1.21 fold enrichment (6-mer frequency, TF over GST control)","1.12 fold enrichment (6-mer frequency, TF over GST control)","1.17 fold enrichment (6-mer frequency, TF over GST control)","1.32 fold enrichment (6-mer frequency, TF over GST control)","1.23 fold enrichment (6-mer frequency, TF over GST control)","1.03 fold enrichment (6-mer frequency, TF over GST control)","1.05 fold enrichment (6-mer frequency, TF over GST control)"
